Among the data in ChEMBL document CHEMBL4513216, “Probing the Open Global Health Chemical Diversity Library for Multistage-Active Starting Points for Next-Generation Antimalarials” (ACS Infect Dis, 2020) are INHIBITION values, retold here.

Out of some 68,000 compounds screened, about 2,700 (4%) showed an effect of 50% or more. The full list was thinned out, with strong results kept by preference.

The experiment has as its system Plasmodium berghei. Kind of experiment: Screen against P. berghei liver stage (PbLuc), transformed with Luciferase, at 2uM. The experiment is classed as functional, HepG2. Particulars: tested at 2 uM.
Consider `CNc1ncc(-c2csc(NC(=O)C[C@H]3COCCN3)n2)cn1`, for which the INHIBITION worked out at 12.21%.
For `CC(C)CN1CCC2(Cc3ccccc3NC2=O)C1` (stereo not drawn), the INHIBITION was -1.69%.
To `COc1cccc2c(=O)n(Cc3cccnc3)cnc12` belongs -66.95%; to `CCc1n[nH]c(C2CN(C(=O)CCc3cscn3)CCO2)n1` (stereo not drawn), 12.81%; to `COCC(=O)N1CCC(c2nccn2CC2CC2)CC1`, -34.68%.
To `COCCC(=O)N[C@H]1CC[C@H](Nc2nccc(-c3ccncc3)n2)C1` belongs 24.51%; to `O=C(c1ccco1)N1CCCC2(CCN(c3nncs3)C2)C1` (stereo not drawn), -56.25%; to `Cc1ncc(C(=O)NC2CCN(CCOc3ccc(Br)cc3)CC2)s1`, 60.13%.
To `O=C(NCc1nnc2n1CCCCC2)N1CCc2ccccc2C1` belongs 25.61%; to `Cc1cc(-c2nccs2)nc(C2CCN(Cc3ccc(F)cc3)CC2)n1`, -12.17%.
Turning to `CC(C)CS(=O)(=O)N1C[C@@H]2C[C@H](C(=O)N3CCN(C)CC3)[C@H](C1)O2`, the INHIBITION is listed as -26.46%.
Under `Cc1ncsc1CN1Cc2cn(C)nc2C(COCC2CC2)C1` (stereo not drawn) stands -64.59%; under `Cc1nn(C)c(N(C)C)c1CNCc1cccnc1N1CCOCC1`, 28.81%; under `Cc1oncc1C(=O)NCC(c1ccccc1Cl)N1CCOCC1` (stereo not drawn), 8.6%.
Regarding `Cc1nc(-c2ccsc2)ccc1C(=O)NCCN1CCOCC1`, the INHIBITION is 13%.
To `CS(=O)(=O)c1cccc(S(=O)(=O)NC(=O)CC2CCCC2)c1` belongs 63.54%; to `COC(=O)[C@H](CSC)Nc1nc(C2CCCC2)nc2c1cnn2C`, 43.28%; to `CC(CNC(=O)CCCn1cncn1)N1CCc2ccccc2C1` (stereo not drawn), -48.63%.
Consider `CC(C)CC(CNC(=O)NCc1cc[nH]n1)N1CCOCC1` (stereo not drawn), for which the INHIBITION is 40.29%.
Under `CC(C)(CN1CCOCC1)CN1CCC(Cc2cccc(CO)c2)C1` (stereo not drawn) stands -7.7%; under `Cc1csc(C(=O)NCCN2CCC(c3cccs3)CC2)c1`, 18.23%.
In the case of `CC(=O)N1CC[C@@H]2CN(Cc3ccncc3)S(=O)(=O)[C@@H]2CC1`, the INHIBITION was -66.17%.
To `COC(=O)N1CC[C@@]2(C1)[C@H](OC)CN(c1ccccc1)S2(=O)=O` belongs 22.01%; to `O=C(c1ccc(F)c(Cl)c1)N1C[C@H]2CC[C@@H](C1)N(Cc1ccccc1)C2`, -38.33%; to `CC(C)C(=O)N1CCc2onc(C(=O)NCCN(C)C)c2C1`, 11.37%.
To `COc1cccc(CNc2c(C)cnc3c2c(=O)n(C)c(=O)n3C)c1` belongs -9.49%; to `Cc1nn(CCO)c(C)c1CNCc1cccnc1N(C)C`, 23.42%; to `CCCc1nnc2sc(CC3CN(Cc4ccccc4)CCO3)nn12` (stereo not drawn), 51.43%.
Take `CCOCCN1CCc2cncnc2C1`: the INHIBITION amounted to 31.51%.
Under `CCc1nc(C2CCCN2Cc2nnc(C3CCC3)o2)no1` (stereo not drawn) stands 16.26%; under `NC(=O)CC1CCCN(c2cncc(OCc3ccccc3)n2)C1` (stereo not drawn), 31.78%.
Under `Cc1cc(NC(=O)C(C)Nc2cccc(COCc3ccco3)c2)on1` (stereo not drawn) stands 55.52%.
Consider `NC(=O)CCC1CCCN(c2ccnc3cc(F)ccc23)C1` (stereo not drawn), for which the INHIBITION is 1.01%.
To `Cc1ccc(CNCc2nnc3n2CCCC3C(F)(F)F)s1` (stereo not drawn) belongs -73.29%; to `CCS(=O)(=O)N1CC[C@H]2C(=O)N(Cc3cccnc3)CCO[C@H]2C1`, 58.52%.
To `COCc1nnc(-c2cccc(C(=O)N(C(C)C)C3CCC3)c2)o1` belongs 21.97%.
To `CCS(=O)(=O)c1ccc2oc([C@H]3CCN(Cc4ccccc4)C3)nc2c1` belongs 55.66%.
With `Cc1cnn(CC2CN(Cc3nc(-c4cccnc4)no3)CCO2)c1` (stereo not drawn), the INHIBITION is given as 12.75%.
Under `Cc1cccc(CN2C[C@@H]3COC[C@]3(CNC(=O)C3CC3)C2)c1` stands -2.81%.
For the molecule `CC1(C)CCN(S(=O)(=O)N2CCCC(c3cccc(C(=O)O)c3)C2)CC1` (stereo not drawn), the INHIBITION was 19.04%.
For the molecule `CC(C(=O)N(C)C)N1CCCN(C(=O)Oc2ccccc2)CC1` (stereo not drawn), the INHIBITION is given as 10.43%.
Under `CC(C)n1nc(CNc2ncccn2)c2c1CN(C1CCOCC1)CC2` stands 38.49%.
For `Cc1cc(C)n(CC2CCCCN2CCC(=O)Nc2cc(C)on2)n1` (stereo not drawn), the INHIBITION was 21.39%.
As for `CS(=O)(=O)CCC(=O)N1CCC2(CCCN(C3CCOCC3)C2=O)C1` (stereo not drawn), the INHIBITION is listed as -11.19%.
To `CN(CCc1ccccn1)Cc1nccn1Cc1ccccc1` belongs -9.98%.
To `Cc1cc(-n2nnc(C(=O)O)c2-c2ccncc2)ccc1F` belongs -37.39%.
To `COc1cccc(CN2CCc3nc4ccsc4c(=O)n3CC2)c1` belongs 34.9%.
For the molecule `CCc1nnc2n1CCN(C(=O)C(C)COCc1ccccc1)C2` (stereo not drawn), the INHIBITION is -32.2%.
Under `CCOc1ccc(OCCN2CCC(N3CCNC3=O)CC2)cc1` stands 12.81%; under `COc1cc(Oc2ncccc2C(F)(F)F)ccc1CN1CCCC1`, 66.12%; under `CS(=O)(=O)N1C[C@H]2CC[C@@H](C1)N(Cc1ccc3nsnc3c1)C2`, 6.3%.
For `O=C(CN1CCOC(Cn2cccn2)C1)NCc1ccccn1` (stereo not drawn), the INHIBITION is listed as -12.75%.
Under `c1cnn(Cc2ccc(CN3CCC4(CCNCC4)C3)cc2)c1` stands 56.79%; under `O=C(NC1CC1)N1CCN(c2cnccn2)CC1`, 11.24%.
To `CN1CCCN(C(=O)NCCNc2ncccn2)CC1` belongs -3.93%; to `O=C(C1CCCc2[nH]ncc21)N1CCCCCC1` (stereo not drawn), -0.54%.
On to `Clc1cnc(NCc2ccccc2N2CCOCC2)nc1`, for which the INHIBITION was -2.35%.
In the case of `c1cc(-c2c[nH]c([C@@H]3COCCN3C3CCOCC3)n2)ccn1`, the INHIBITION is reported as 30.63%.
Under `O=C([C@H]1C[C@H]2OCC[C@H]2N(C(=O)c2ccccn2)C1)N1CCCCO1` stands 62.1%.
As for `COc1cccc(-c2noc(C3CCN(Cc4ccccc4C)C3)n2)c1` (stereo not drawn), the INHIBITION is reported as 3.97%.
To `Cc1noc2nc(C3CCCN(Cc4cccnc4)C3)cc(C(F)F)c12` (stereo not drawn) belongs 39.06%; to `Cc1cncc(C(=O)N2CCCC(O)(CN3CCCC3)C2)c1` (stereo not drawn), -22.01%; to `O=C(c1ccc(F)cc1)N1CCN2C[C@H](OCc3ccccn3)C[C@H]2C1`, 15.58%.
Under `CC(C(=O)NC1CCN(C)CC1)n1nc(C(F)(F)F)c(Cl)c1C1CC1` (stereo not drawn) stands -4.77%; under `Cc1ccc(OCC2CCCN(c3nc(CO)cs3)C2)cc1` (stereo not drawn), -43.42%.
Under `c1ccc(Cn2ccnc2CN2CCOC(Cn3cccn3)C2)cc1` (stereo not drawn) stands 11.1%.
Regarding `COc1ccc(C(=O)NS(=O)(=O)c2cncc(Br)c2)cc1`, the INHIBITION worked out at 53.12%.
Consider `COCCN1CCc2cc(C(=O)NCC3CC3)c(NC(C)C)nc2CC1`, for which the INHIBITION is 25.35%.
As for `CNC(=O)CC1CCN(C(=O)NCC2(c3ccccc3F)CC2)CC1`, the INHIBITION stood at -23.23%.
`Cc1n[nH]cc1CNC(C)c1cccc(N2CCCC2=O)c1` (stereo not drawn): the INHIBITION is on record as 11.31%.
Under `CC(C)c1noc(OCC(=O)N2CCCCC2C)n1` (stereo not drawn) stands 17.48%; under `Fc1cccc(C(NCc2ncc[nH]2)c2ccccc2)c1` (stereo not drawn), 14.52%.
To `Cc1cccc(C(=O)N2CCCCC2c2nc3cc(F)ccc3[nH]2)n1` (stereo not drawn) belongs 65.04%; to `CCC(C)NC(=O)c1cccc(CNCc2csc(C(C)C)n2)c1` (stereo not drawn), -21.15%.
Under `CC(NC(=O)Cn1cccn1)c1ccc2c(c1)OCCCO2` (stereo not drawn) stands 51.21%; under `COCC(=O)Nc1nn(Cc2ccc(F)cc2)cc1Cl`, -20.28%.
As for `O=C(CCc1ccccc1Br)NCC(=O)NCc1ccccc1`, the INHIBITION is -13.34%.
To `Cc1cnn(CC2CCCN2CC(=O)N(C)CCC#N)c1` (stereo not drawn) belongs -31.3%.
Under `CC(C)C1CN(C(=O)c2cc(=O)[nH]c(=O)[nH]2)CCCN1CC1CC1` (stereo not drawn) stands -15.77%; under `Cc1nn(C)c(C)c1-c1cnc(C2CCCN(S(C)(=O)=O)C2)cn1` (stereo not drawn), 51.15%.
Under `O=C(Nc1cccnc1)C1=Cc2ccccc2OC1` stands 3.62%.
For `CCC(NC(=O)C1CCN(S(C)(=O)=O)CC1)c1ccc(C)cc1C` (stereo not drawn), the INHIBITION was 20.49%.
To `CCOc1ncnc2c1CCN(C(=O)c1ccncc1F)CC2` belongs 28.85%; to `Cc1nn(-c2ccccc2)c(C)c1CN1CCNCC1`, 1.79%; to `O=C(NC1CCN(c2cccc(OC(F)(F)F)c2)C1=O)C1CC1` (stereo not drawn), -0.13%.
To `CCCc1cc(N2CCCC2Cn2nc(C)nc2C)n2ncnc2n1` (stereo not drawn) belongs 19.39%; to `O=C(Cc1ccc2c(c1)OCCO2)NC1CC1`, 23.31%.
Under `CCCS(=O)(=O)N1C[C@@H]2C[C@H](C(=O)N3CCOCC3)[C@H](C1)O2` stands 32.59%; under `Cc1nc(N2C[C@H]3CNC[C@H]3C2)c2sccc2n1`, 50.98%; under `CCS(=O)(=O)NCc1nc(C)cc(N2CCCC2)n1`, 53.61%.
On to `CCC(CC)n1nc(C)cc1NC(=O)C1CCOC1` (stereo not drawn), for which the INHIBITION is listed as -3.87%.
With `CN1CCN(C(=O)NCCc2ccc(F)cc2)[C@H]2CS(=O)(=O)C[C@H]21`, the INHIBITION worked out at 50.59%.
Under `CNc1nc(C2CCCN2C(C)=O)nc2c1CN(CCO)CC2` (stereo not drawn) stands -0.83%.
Regarding `Cc1nc(N2CCN(C)CC2)ncc1C(=O)N1CCCCCC1`, the INHIBITION was -15.75%.
Under `COCC(=O)N1CCCCC1c1ccnc(Nc2ncc(C)s2)n1` (stereo not drawn) stands 60.74%.
Under `Cc1ccc(C2c3c(n[nH]c3C)N=C3COC(=O)C32)cc1C` (stereo not drawn) stands 28.23%; under `CC(C)N1CCCC(C(=O)N2CCN(c3nsc4ccccc34)CC2)C1` (stereo not drawn), -52.08%.
With `CS(=O)(=O)CCN(CCCO)C1CCc2ccccc21` (stereo not drawn), the INHIBITION came out at 14.3%.
Under `CC(Cn1cccn1)C(=O)N1CCC(Nc2cccnn2)CC1` (stereo not drawn) stands 57.23%; under `Cc1ccc(CCC(=O)N2CCOCC2c2ncon2)c(C)c1` (stereo not drawn), 35.23%.
Under `Cc1ccc(CC(=O)N2CCCC(n3nc(C)cc3C)C2)cn1` (stereo not drawn) stands 5.59%; under `CN1CCCCCC1C(=O)NCCCn1ncc2ccccc21` (stereo not drawn), 54.78%.
To `CCC(C)c1noc(C2CCN(C(=O)c3cccnc3)CC2)n1` (stereo not drawn) belongs -59.73%; to `COC(=O)N1CC2(CCNCC2)c2cc(Cl)ccc21`, 22.71%.
As for `N#CCCN(CCC#N)C(=O)CN(C1CC1)C1CCc2ccccc21` (stereo not drawn), the INHIBITION came to 12.84%.
Under `O=C(NCCSc1ccccc1F)NCc1cccnc1` stands 68.04%; under `Cc1cc(CN2CCN(CC(O)c3ccc4c(c3)OCO4)CC2)no1` (stereo not drawn), -19.1%; under `COc1ccc(OCCCNCCn2cccn2)cc1`, 31%.
